# Laboratory results: PubChem BioAssay AID1347076 (National Center for Advancing Translational Sciences (NCATS), 2019)
# Among all 400,000 compounds or so, about 13,000 (3.2%) were called active. Not shown: some 18% with an inconclusive outcome. What follows is part of a selection rich in actives, with near analogues and random picks from the rest. Unmarked numbers belong to inactive results. Calls follow the shape of the dose curve; as a rule, active = well fitted cell-killing curve with a large enough effect; inconclusive = small, poorly fitted or top-dose-only effect, or effect the other way; inactive = flat fitted curve, though single readings scatter.
# Assay: qHTS assay for MDR1-selective chemotherapeutics: Primary screen using the drug-selected MDR subline cells KB-V1; also: nearly all actives have a fitted effect of over 60% in size
# Conditions: KB-V1 MDR cells viability, CellTiter-Glo, 72 h; series mostly up to 46.1 µM; activity change, negative = cytotoxicity: at the top concentration
# Source text: A prime difficulty in effectively treating cancer is the development of cellular resistance to multiple structurally unrelated anticancer drugs, a phenomenon known as multidrug resistance (MDR). […] Numerous strategies to overcome P-gp-mediated MDR have been explored, including the design of drugs that evade recognition and efflux, and development of inhibitors to block efflux and restore drug accumulation. […] An alternative approach is to exploit resistance by identifying drugs that target MDR cells over the non-resistant parental cells from which they were selected. […] The development of MDR1-selective agents represents a new strategy for resolving multidrug resistance, as it remains a long-standing clinical challenge for cancer chemotherapy.
# Our goal is to identify compounds that selectively kill P-gp-expressing MDR cells. We will identify MDR1-selective compounds by comparing toxicity of compounds in the screening library against parental, drug-naive (KB-3-1) adenocarcinoma cells as well as their drug-selected MDR sub-line (KB-V1). The differential toxicity of compounds against these two cell lines will be used to identify MDR1-selective compounds, whose cytotoxicity is potentiated, rather than diminished, by P-gp expression. This assay will be utilized to conduct a quantitative high-throughput screen (qHTS) in collaboration with the NIH Chemical Genomics Center to identify selective agents, and probe hits arising from the screen will be validated using secondary assays and characterized through a well-established follow-up research program. This screen was run against the entire NCGC library collection of about 400,000 compounds.
# NIH Molecular Libraries Probe Production Network [MLPCN]
# NIH Chemical Genomics Center [NCGC]
# PI: Michael Gottesman, National Cancer Institute, NIH
# Briefly, 5 microL of media containing either KB-V1 cells (columns 1-2, 4-48) are dispensed into Greiner white, treated solid-bottom 1536-well assay plates (media-only control is added to column 3). Compounds are then transferred via Kalypsys pin tool equipped with 1536-pin array (10 nL slotted pins, V&P Scientific, San Diego, CA). Following addition of compound, the plates are incubated at 37 degrees C for 72 hours. CellTiter-Glo (2.5 µL/well) is then added, and the plates are read in a ViewLux reader (Perkin-Elmer, clear luminescence filter, 1 second exposure, 1x binning) following a 10 minute incubation. All cells are dispensed in DMEM phenol-red free media containing 10% FBS.
# Library plates were screened starting from the lowest and proceeding to the highest concentration. Vehicle-only plates, with DMSO being pin-transferred to columns 5-48, will be inserted uniformly at the beginning and the end of each library in order to monitor and record any shifts in the background, which can be affected by reagent dispensers or loss in enzyme activity over time. Screening data will be corrected, normalized, and concentration-effect relationships will be derived by using publicly-available NCGC, NCATS curve fitting algorithms (http://ncgc.nih.gov/pub/openhts).
# % is scaled to controls: 0 for no effect and ±100 for the full control effect; potency is read from the fitted curve at half-maximal effect.
Compound,"activity change, negative = cytotoxicity [%]",Potency
Fc1ccccc1COc1cccc2cccnc12,-13.5,–
Cc1ccccc1NC(=O)c1ccc(COc2ccc3c(C)cc(=O)oc3c2)cc1,-1.61,–
O=C1NC[C@H](CCCCN2C[C@H](Cc3ccccc3)N(Cc3ccccc3)C(=O)C2=O)N(CCc2ccc(O)cc2)C1=O,1.62,–
N#Cc1ccc(OCC(=O)Nc2nc(-c3ccccn3)cs2)cc1,-0.182,–
COc1ccc(-c2nn(-c3ccccc3)cc2/C=N/Nc2ccccn2)cc1OC,–,3.66 µM (active)
CC1=C(C(=O)NC2CC(C)(C)Cc3c2cnn3-c2ccc(C)cc2)OCCO1 (stereo not drawn),-14.9,–
CC(=O)Nc1ccc(Nc2cc(C)nc(Nc3ccc(NC(C)=O)cc3)n2)cc1,0.471,–
OC[C@@H]1O[C@H](n2cnc3c(SCc4ccccc4)ncnc32)[C@H](O)[C@H]1O,0,–
COc1ccc(-c2nc3c4ccccc4n(CC(=O)Nc4ccc(C(C)=O)cc4)c(=O)n3n2)cc1,17.9,–
CCCOc1ccc(F)cc1-c1cc(C(=O)Nc2ccc(F)cc2)[nH]n1,-21.7,–
NS(=O)(=O)c1ccc(NC(=O)C(=O)Nc2ccc3nc4n(c(=O)c3c2)CCCCC4)cc1,17.5,–
COc1ccc(NC(=O)CN(C)C(=O)c2cc(C)oc2C)cc1,4.74,–
Cn1c(=O)c2c(SCC(=O)NCC3CCCO3)nc(-c3ccccc3F)nc2n(C)c1=O (stereo not drawn),28.3,–
CCc1nnc(NC(=O)CSc2nnc(Cc3ccccc3)n2-c2ccc(OC)cc2)s1,10.7,–
COc1cc2c(cc1OC)CN(C(=O)c1cc(=O)c3ccccc3o1)CC2,–,2.91 µM (active)
O=C(NNC(=O)C1CCN(c2ncccn2)CC1)c1ccccc1,1.32,–
Cc1cccc(N2CCN(c3c(CN4CCCC4)c(=O)oc4ccccc34)CC2)c1C,13.2,–
CCOC(=O)c1cc2cc(OC)ccc2n1C1CCN(C)CC1,17.4,–
O=C(CSc1ccc(-c2ccco2)nn1)NCc1ccc2c(c1)OCO2,-23.5,–
CN(NC(=O)c1ccccc1)c1nc2ccccc2nc1C(F)(F)F,–,4.61 µM (active)
Cc1nc(Cl)cc(N/N=C/c2ccccc2)n1,-7.94,–
CN1OC[C@@H]2CN(C(=O)C(C)(C)C)[C@H](c3ccc(-n4ccnc4)cc3)C[C@@H]21,0,–
O=C(Cc1ccc(Cl)cc1)Nc1ccc2nn(-c3ccc(Cl)cc3)nc2c1,0.721,–
COCCNC(=O)c1cc2c(Br)ccc(Br)c2nc1N,0,–

Compound,"activity change, negative = cytotoxicity [%]",Potency
CC(C)c1ccc(-c2noc(C3CCCN(S(C)(=O)=O)C3)n2)cc1 (stereo not drawn),–,18.4 µM (active)
CCOc1cc(-c2nc3cc(C)ccn3c2NCC2CCCO2)ccc1O (stereo not drawn),–,2.59 µM (active)
C[C@@H]1CN([C@@H](C)CO)C(=O)c2cc(NS(C)(=O)=O)ccc2O[C@@H](C)CCCCO[C@H]1CN(C)C(=O)Nc1ccc2c(c1)OCO2,15.5,–
COc1ccc(Cn2c(=O)oc3ccccc32)cc1,1.97,–
COCCNC(=O)C1C(=O)Nc2ccccc2C(=O)N1c1ccc2c(c1)OCCO2 (stereo not drawn),-6.15,–
COc1ccc(CC(N)c2csc(NC(=O)Cc3ccccc3)n2)cc1 (stereo not drawn),2.07,–
CCN(CC)S(=O)(=O)c1ccc(OC)c(NC(=O)CCc2c(C)noc2C)c1,-7.82,–
O=C(OCc1cn([C@@H]2C[C@H](c3ccc(Cl)cc3)N(Cc3cccs3)C[C@H]2O)nn1)c1ccccc1,-16.6,–
C[C@H]1CN(c2ccc(Br)cc2)C(=O)[C@@H]1CC(=O)Nc1ccc(Br)cc1,-5.07,–
O=[N+]([O-])c1c(NCCO)cc(Sc2nc3ccccc3s2)c2nonc12,-3.18,–
COc1ccc(C(=O)NC2CC(C)(C)Cc3c2cnn3-c2ccccc2)c(OC)c1 (stereo not drawn),-23.7,–
CCCCNC(=O)CSc1nc2ccc(NC(=O)CSc3nnc(N)s3)cc2s1,6.17,–
FC(F)(F)c1cccc(N/N=C/c2ccccc2)c1,-6.67,–
CC1CCN(C(=O)c2ccc(S(=O)(=O)Cc3cc(F)ccc3F)c([N+](=O)[O-])c2)CC1,–,14.6 µM (active)
C[C@@H]1CN([C@@H](C)CO)C(=O)c2c(c3ccccc3n2C)-c2ccccc2CO[C@H]1CN(C)C(=O)C1CC1,2.91,–
COc1ccc(Cl)cc1NC(=O)c1cccc(N2C(=O)C3CC=CCC3C2=O)c1 (stereo not drawn),3.02,–
O=C(O)C1=C/C(=C/C=[N+]2c3cc(O)c(O[C@H]4OC(CO)[C@@H](O)[C@@H](O)[C@@H]4O)cc3C[C@@H]2C(=O)[O-])C[C@H](C(=O)O)N1 (stereo partly drawn),17,–
O=S1(=O)CC(N2CCN(CCO)CC2)CN1Cc1cn(Cc2cccc(Cl)c2)nn1 (stereo not drawn),-3.69,–
C=CCn1cc(C(=O)NCc2ccc(Cl)cc2)c(=O)c2cc(S(=O)(=O)N(CC)CC)ccc21,–,18.4 µM (active)
CCc1nnc(NC(=O)C2CC(=O)N(c3ccc4c(c3)OCCO4)C2)s1 (stereo not drawn),0,–
CCc1c(-c2ccc(F)cc2)ncn1Cc1cccc(-c2ccccc2)c1,–,23.1 µM (active)
COc1ccc(S(=O)(=O)NCCCCOc2ccc(Cl)cc2)cc1,2.27,–
Cc1ccc(/C=N/NC(=O)COc2ccccc2-c2ccccc2)cc1,–,1.03 µM (active)
Nc1nnc(SCC(=O)Nc2ccc3nc(SCC(=O)Nc4ccccc4)sc3c2)s1,–,23.1 µM (active)
